TIM10 inh – growth inhibitors of TIM10 yeast strain | S. cerevisiae TIM10 strain growth, BacTiter-Glo luminescence, 24 h | inhibition, % at 10 µM | 330,000 compounds, 1.4% hits | AID 463195;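 active = inhibition of 40% or more at the single tested concentration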;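 also: wild-type TIM10 isogenic control strain grown at permissive 25 °C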
NALP1 yeast inh – NALP1 inhibition | AID 2071 | inhibition, % at 10 µM | 280,000 compounds, 0.61% hits | S. cerevisiae NALP1/ASC/caspase-1 growth, X-gal OD620, 72 h; in the data active = inhibition mostly above about 24%, no sharp cut-off; inactive = mostly below about 32%
tim10-1 inh – growth inhibitors of tim10-1 mutant yeast. S. cerevisiae tim10-1 ts strain growth, BacTiter-Glo, 24 h. inhibition, % at 20 µM. 330,000 compounds, 2.2% hits. AID 463190;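 active = inhibition of at least 40%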;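 also: mutant grown at 25 °C; 0% = DMSO wells with yeast and 100% = wells holding no yeast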
NALP3 yeast inh – NALP3 inhibition in yeast; 330,000 compounds, 0.39% hits; Yeast reconstituted NLRP3/ASC/caspase-1, beta-gal luminescence, 24 h; inhibition, % at 10 µM;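 active = inhibition of 50% or more; inactive = inhibition below 50%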;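 also: plate controls were induced DMSO wells for no effect and uninduced yeast grown without galactose for full effect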
tim23-1 inh – growth inhibitors of tim23-1 mutant yeast; inhibition, % at 20 µM; 330,000 compounds, 1.3% hits; S. cerevisiae tim23-1 growth, BacTiter-Glo luminescence, 24 h; AID 463212;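 active = growth inhibition of the mutant yeast at or above 50%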;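 also: temperature-sensitive mutant grown at 25 °C; plate controls were DMSO-treated mutant yeast for no effect and medium wells lacking yeast for full effect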
V-ATPase pH – yeast V-ATPase proton transport regulation by pHLuorin; S. cerevisiae, pHLuorin cytosolic pH fluorescence; response, % at 10 µM; 350,000 compounds, 0.37% hits; AID 504577; in the data active = response mostly above about 7.3%, no sharp cut-off; inactive = mostly below about 5.4%; also: actives read high
tim10-1 conf – confirmation of tim10-1 mutant yeast growth inhibitors. AID 463213. S. cerevisiae tim10-1 ts strain growth, BacTiter-Glo, 24 h. 7,400 compounds, 56% hits. inhibition, % at 20 µM. shares compounds with tim10-1 inh;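 active = inhibition of yeast growth at or above a set limit in either of two repeat tests at 20 µM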;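 also: tim10-1 mutant grown at permissive 25 °C to find synthetic lethal compounds; 0% = DMSO yeast wells and 100% = medium wells without yeast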
An asterisk follows results filed as active; . = not tested or not shown. Rows were chosen to be rich in hits. Some 4.2% of all compounds tested hit in one or more screens of this group.

SMILES	TIM10 inh	NALP1 yeast inh	tim10-1 inh	NALP3 yeast inh	tim23-1 inh	V-ATPase pH	tim10-1 conf
COc1ccc2sc(N(CCCN(C)C)C(=O)c3ccc(S(=O)(=O)N4CCCc5ccccc54)cc3)nc2c1	38.9	.	57.5*	35.9	27.7	-0.9	31.5*
Cc1cccc(NC(=O)/C(C#N)=C\c2ccc(C(=O)O)cc2)c1	1.6	-3.7	0.1	4.2	0.3	0.3	.
CN(C)/N=C/c1c(O)ccc2ccccc12	-7.0	-15.2	6.4	12.3	-0.7	6.4	.
CSc1ncccc1C(=O)OCn1nnc2ccccc2c1=O	13.3	10.2	30.1	22.6	35.7	-0.9	.
CC1(C)Cc2c(ccc3ccccc23)C(=O)N1	11.3	13.8	7.4	11.8	12.8	1.3	.
COc1ccc(/C=N/NC(=O)CCCOc2ccc(Cl)cc2Cl)cc1	23.7	20.7	47.2*	21.9	12.3	-2.5	20.1
COC(=O)/C=C/c1ccc2c(c1)S(=O)(=O)N(Cc1ccc(OC)cc1)[C@H]2CC(=O)OC	14.0	.	12.2	29.1	10.5	-3.8	.
CCOC(=O)CC(=O)CSc1nc2sc(C)cc2c(=O)n1Cc1ccco1	25.2	20.4	44.8*	0.0	37.2	3.9	19.3
C[C@@]12C(=O)Nc3cc(Cl)ccc3C(=O)N1[C@H]1c3ccccc3OC[C@@H]1[C@@H]2c1ccccc1	6.8	.	22.6	16.3	34.4	-2.4	.
CS(=O)(=O)Nc1ccccc1C(=O)NCCSc1ccc(Cl)cc1	10.3	23.1	4.5	19.4	25.7	0.7	.
Clc1ccc(-c2nnc(Sc3nc4ccccc4o3)c3ccccc23)cc1	39.8	10.6	41.6*	23.9	46.4	0.9	16.7
O=C(Nc1nc2ccccc2[nH]1)c1ccccc1F	32.6	11.7	45.6*	26.2	49.7	0.8	29.7
Cc1ccccc1CS(=O)(=O)Cc1ccc(C(=O)NCCCN2CCOCC2)o1	-13.6	4.0	0.6	-3.3	-2.2	-1.6	.
CCC[C@@H]1CCCO[C@@](C(=O)NCc2ccc(S(C)(=O)=O)cc2)(C(F)(F)F)C1	4.8	.	5.9	23.1	21.9	1.2	.
Cc1cc2c(=O)n(Cc3ccco3)c(SCC(=O)c3ccc(Cl)s3)nc2s1	3.2	11.8	9.0	3.5	-3.0	-1.6	.
Cc1oc(-c2ccccc2F)nc1CSCC(=O)NC1CCC(C)CC1 (stereo unspecified)	5.6	13.7	40.3*	11.8	27.9	0.4	-7.3
CC(C)(C)c1cc(CCC(=O)NNC(=S)NC(=O)c2ccccc2)cc(C(C)(C)C)c1O	25.1	12.9	45.9*	17.8	28.4	3.0	30.6*
O=C(CNS(=O)(=O)c1c(Cl)cccc1Cl)OCc1csc(-c2ccccc2)n1	14.0	30.4	46.8*	-2.2	47.3	2.1	31.8*
O=C(c1cc(COc2cccc(C(F)(F)F)c2)on1)N1C[C@@H]2CCC[C@H]1C2	34.2	3.4	45.0*	10.8	36.9	3.1	34.3*
COc1ccc(OC)c(-c2cc(C(=O)N3CCc4ccccc4C3)no2)c1	22.8	5.1	41.0*	6.6	38.4	-6.6	26.8
O=c1c2c(nc3n1CCCCC3)-c1ccccc1CC21CCCC1	15.7	28.1	36.2	-4.2	36.3	-4.2	.
Fc1ccccc1CNc1ccc(Cl)c(Cl)c1	13.5	-1.2	61.3*	18.5	30.2	4.8	68.9*
O=C(c1cccc(S(=O)(=O)N2CCN(c3ccccc3)CC2)c1)N1CC=C(c2ccccc2)CC1	16.4	-5.4	30.5	-3.2	23.2	-4.0	.
COc1ccc(N2CCN(C(=O)COC(=O)CCOc3cc(C)ccc3C)CC2)cc1	18.9	.	34.0	19.3	17.0	-1.8	.
CC1CCCC(N2C(=O)NC(NC(=O)c3ccco3)(C(F)(F)F)C2=O)C1C (stereo unspecified)	7.3	-9.0	46.6*	-3.3	20.6	-1.7	25.7
SMILES	TIM10 inh	NALP1 yeast inh	tim10-1 inh	NALP3 yeast inh	tim23-1 inh	V-ATPase pH	tim10-1 conf
COCCN1Cc2cccc(C(=O)Nc3ccc4c(c3)OCCO4)c2C1=O	13.7	11.3	45.5*	6.7	19.7	-2.7	18.2
COc1ccc(/C=C2/N=C(c3cccs3)OC2=O)cc1OC(C)C	32.6	2.6	42.3*	17.5	38.8	-1.1	30.2*
COc1cc(/C=N/N=C2/C(=O)Nc3ccccc32)cc(OC)c1O	36.3	19.2	43.7*	-9.2	42.6	0.0	51.5*
CCCn1c(N2CCN(CC(=O)c3c(C)n(C)c4ccc(OC)cc34)CC2)nc2c1c(=O)[nH]c(=O)n2C	-6.8	-12.1	9.6	10.4	10.2	1.2	.
S=C1NC[C@H](c2ccccc2)N1CC1CCCCC1	36.9	4.3	35.7	2.6	34.3	-0.6	.
O=S(=O)(c1ccccc1)N1CCN(CCOc2ccc(F)cc2)CC1	.	.	.	.	.	2.1	.
N=C1C(c2nc3ccccc3c(=O)[nH]2)=C(O)CN1CCc1ccccc1	12.3	20.4	40.6*	-4.2	9.2	-4.6	-14.5
COc1cc(C2C(C#N)=C(N)Oc3cc4c(cc32)OCO4)cc(OC)c1OC (stereo unspecified)	-18.7	-3.8	-2.6	17.5	-6.9	6.6	.
Fc1cccc(NC(=S)Nc2cccc3ccccc23)c1	21.9	8.9	30.2	19.6	20.5	-1.8	.
Cc1occc1C(=O)Nc1ccc(S(=O)(=O)N2CCCC2)cc1	22.5	22.1	41.6*	1.4	20.2	-0.3	26.6
CC1=Nc2cc(C(=O)NCc3ccco3)ccc2Sc2ccc(C)cc21	13.5	-47.9	44.1*	13.5	34.0	-1.3	29.6
O=C1CC(c2ccccc2)CC(O)=C1C=NC1CCCCCC1 (stereo unspecified)	-7.4	25.9	8.9	21.3	20.0	2.3	.
CCCN(CCC)C(=O)CC(c1ccccc1)c1cc(C)ccc1O (stereo unspecified)	22.4	26.8	45.8*	5.1	32.7	0.2	33.8*
Cc1ccc(CNc2ccc(O)cc2)cc1	-10.5	4.5	27.9	-7.8	8.9	-6.4	.
Cc1ccccc1NC(=O)COc1ccc(S(=O)(=O)N2CCCC2)cc1C	7.0	-1.2	2.4	13.9	5.6	-4.3	.
COc1ccccc1-c1nc(C#N)c(N2CCc3ccccc3C2)o1	34.4	21.8	40.1*	19.8	40.2	-1.3	31.8*
N/C(=N\OC(=O)CC(c1ccccc1)c1ccccc1)c1cccnc1	37.2	-2.5	47.1*	17.1	35.2	-2.9	61.4*
O=C(Cc1csc(Nc2nc(=S)[nH]c3ccccc23)n1)NCc1ccccc1Cl	2.9	14.3	29.4	14.3	3.8	-0.6	.
O=C(COc1ccc(Cl)cc1Cl)NNC(=O)c1cccnc1	-11.3	2.5	8.2	11.0	9.9	-3.9	.
Cc1ccc(-c2csc(C3C(N)=NC(S)=C(C#N)C34CCCCC4)n2)cc1 (stereo unspecified)	33.0	-4.2	44.5*	12.5	32.9	2.9	18.7
CCN1C(=O)[C@H]2[C@@H](c3ccc(C)cc3)N3C(=O)N(c4cccc(C)c4)C(=O)[C@@]3(Cc3ccccc3)[C@H]2C1=O	4.4	24.3	-7.5	-0.4	-2.6	-0.9	.
COC(=O)Cc1cc(=O)n2[nH]c(C)cc2n1	2.7	13.9	6.2	-0.5	-6.2	-1.5	.
CCCCNC(=O)CNC(=S)N(Cc1ccccc1)Cc1cccs1	7.6	-0.8	46.7*	-9.6	14.1	3.9	28.2

Source: PubChem BioAssay
